From PubChem BioAssay (Tox21) come the findings set out here.

A number with no mark means an inactive call. Results filed as inconclusive are left out. Activity calls are given as the source filed them. Unless noted, calls follow the shape of the full dose curve.

Assay [1] in a line: Nuclear factor erythroid 2-related factor 2/antioxidant responsive element (Nrf2/ARE) small molecule agonists: qHTS cell viability counter screen in human keratinocytes (AID 1919968; active = well fitted curve in the direction sought with a large enough effect in the repeat runs; an effect the other way counts as inactive or inconclusive; also: nearly all actives have a fitted effect of over 55% in size). The method in brief: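 KeratinoSens HaCaT cells, 1,500/well, preincubated 5 h, then exposed to compounds in DMSO for 23 h at 37 C/5% CO2. Viability read as CellTiter-Fluor fluorescence after 1 h, in the same wells as the ARE-luciferase read.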
Background: qHTS replaces the single test concentration by a dilution series.

The nature of assay [2]: Nuclear factor erythroid 2-related factor 2/antioxidant responsive element (Nrf2/ARE) small molecule agonists: luciferase reporter gene qHTS assay in human keratinocytes (AID 1919969). Also: nearly all actives have a fitted effect of over 35% in size. Also: potency is read from the fitted curve at half-maximal effect.
Assay [3] has as its target Gonadotropin-releasing hormone receptor (Homo sapiens) (UniProt P30968). The assay is described as follows: Human gonadotropin-releasing hormone receptor (GnRHR) small molecule agonists, calcium flux assay in GnRHR-HEK293 cells (AID 1920063). Also: nearly all actives have a fitted effect of over 35% in size. The procedure, abridged: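 HEK293 cells stably expressing human GnRHR were dye-loaded for 1 h at 37 C. Compound was added in agonist mode and fluorescence (Ex/Em 480/540) recorded kinetically for 3 min. Fifteen concentrations, triplicates.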

The target of assay [4] is KiSS-1 receptor (Homo sapiens) (UniProt Q969F8). In words: Human kisspeptin (KISS1R) small molecule agonists, calcium flux assay in KISS1R-HEK293 cells (AID 1920064; active = well fitted curve in the direction sought with a large enough effect in the repeat runs; an effect the other way counts as inactive or inconclusive). The method in brief: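 HEK293 cells stably expressing human KISS1R were loaded with calcium dye for 1 h at 37 C, then given compound; fluorescence (Ex/Em 480/540) was read kinetically for 3 min. Fifteen concentrations, triplicate.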
KiSS-1 receptor (Homo sapiens), sequence (Q969F8 whole entry, looked up): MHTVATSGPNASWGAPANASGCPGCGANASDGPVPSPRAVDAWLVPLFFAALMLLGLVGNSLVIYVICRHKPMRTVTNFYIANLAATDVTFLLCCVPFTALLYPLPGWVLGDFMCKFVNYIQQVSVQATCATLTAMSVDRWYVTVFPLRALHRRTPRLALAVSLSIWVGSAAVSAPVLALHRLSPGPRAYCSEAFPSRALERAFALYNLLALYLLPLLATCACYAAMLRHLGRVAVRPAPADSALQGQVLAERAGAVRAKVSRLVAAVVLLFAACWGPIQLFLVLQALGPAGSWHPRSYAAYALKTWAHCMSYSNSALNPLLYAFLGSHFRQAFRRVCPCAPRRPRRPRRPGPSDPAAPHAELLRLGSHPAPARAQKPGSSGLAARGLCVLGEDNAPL

Assay [5] in a line: G protein-coupled receptor (GPCR) small molecule agonists, calcium flux assay: HEK293 wild type cell line counter screen (AID 1920065). The procedure, abridged: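 Wild-type HEK293 cells plated 18 h, loaded with calcium dye 1 h at 37 C, then compounds added in agonist mode (ATP as positive control). Kinetic fluorescence Ex/Em 480/540 recorded 3 min at 1 sec intervals; 15 concentrations, triplicate.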
(In general: A change in cytosolic calcium serves as a functional read-out for many receptors and channels.)

Assay [6] in a line: p53 small molecule agonists, cell-based qHTS assay with human liver microsomes (AID 1963577).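 Also: p53 response element beta-lactamase reporter cells with liver microsomes plus NADPH.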 The procedure, abridged:
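In this qHTS, p53 response-element beta-lactamase cells receive test compound together with a microsome/NADPH activating system (0.5 mg/mL final each) and are incubated 16 h at 37 C before LiveBLAzer fluorescence detection.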

Assay [7] is described as follows: p53 small molecule agonists, cell-based qHTS assay with rat liver microsomes (AID 1963578). The procedure, abridged:
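Agonist mode in p53RE-bla reporter cells, with compounds co-incubated 16 h at 37 C alongside 0.5 mg/mL rat liver microsomes and 0.5 mg/mL NADPH (final), followed by a 2 h LiveBLAzer detection step.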

A short description of assay [8]: p53 small molecule agonists, cell-based qHTS assay with human liver microsomes: qHTS cell viability counter screen (AID 1963579). Also: nearly all actives have a fitted effect of over 45% in size. The method in brief:
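Metabolically activated exposure: compounds, human liver microsomes and NADPH (0.5 mg/mL final apiece) were added to p53RE-bla cells seeded 5 h earlier, left 16 h at 37 C, and then assessed for viability by CellTiter-Glo luminescence.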

Assay [9] in a line: p53 small molecule agonists, cell-based qHTS assay with rat liver microsomes: qHTS cell viability counter screen (AID 1963580). Also: nearly all actives have a fitted effect of over 45% in size. The procedure, abridged:
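HCT-116 p53RE-bla, 4,000 cells/well, 5 h pre-incubation; cpd + rat liver microsomes 0.5 mg/mL + NADPH 0.5 mg/mL (final); 16 h, 37 C; CellTiter-Glo, 30 min RT; luminescence.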

Assay [10] is described as follows: p53 small molecule agonists, cell-based qHTS assay: qHTS cell viability counter screen (AID 1963581). Also: nearly all actives have a fitted effect of over 45% in size. The procedure, abridged:
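p53RE-bla HCT-116 cells, compounds added 5 h after plating and incubated 16 h at 37 C. Cytotoxicity measured in the same wells as intracellular ATP by CellTiter-Glo luminescence after 30 min at room temperature.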

The nature of assay [11]: p53 small molecule agonists, cell-based qHTS assay (AID 1963582; active = well fitted activation curve with a large enough effect in the signal ratio in the repeat runs, not every such curve was filed as active; the % refers to the signal ratio). The method in brief:
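p53RE-bla reporter cells, compounds added in DMSO after 5 h plating, incubated 16 h at 37 C. Beta-lactamase read via 2 h room-temperature LiveBLAzer B/G FRET substrate, fluorescence intensity.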

In assay [12] the target is 5-hydroxytryptamine receptor 2A (Homo sapiens) (UniProt P28223). The assay is described as follows: 5-hydroxytryptamine receptor 2A (HTR2A) small molecule antagonists, cell-based qHTS assay (AID 1963586). Also: nearly all actives have a fitted effect of over 45% in size. The procedure, abridged: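 Antagonist-mode intracellular calcium assay: DOI (4 nM) added after 5 min compound pre-incubation at room temperature to dye-loaded HTR2A-CHO cells. Fluorescence followed for 3 min, sampled every second.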
5-hydroxytryptamine receptor 2A (Homo sapiens), sequence (P28223 whole entry, looked up): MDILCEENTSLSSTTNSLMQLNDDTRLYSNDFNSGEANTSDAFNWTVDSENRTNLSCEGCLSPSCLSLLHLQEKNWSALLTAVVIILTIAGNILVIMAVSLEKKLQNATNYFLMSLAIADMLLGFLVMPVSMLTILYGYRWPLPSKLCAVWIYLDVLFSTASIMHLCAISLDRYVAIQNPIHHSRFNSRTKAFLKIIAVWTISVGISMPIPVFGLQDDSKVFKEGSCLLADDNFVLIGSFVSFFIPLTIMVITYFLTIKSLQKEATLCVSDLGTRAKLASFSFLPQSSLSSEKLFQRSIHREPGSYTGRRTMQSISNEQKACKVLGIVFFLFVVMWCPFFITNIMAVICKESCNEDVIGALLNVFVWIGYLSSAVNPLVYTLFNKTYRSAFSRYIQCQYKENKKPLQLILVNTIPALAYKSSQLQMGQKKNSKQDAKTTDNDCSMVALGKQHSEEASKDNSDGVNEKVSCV

Assay [13] shares this target. In words: 5-hydroxytryptamine receptor 2A (HTR2A) small molecule agonists, cell-based qHTS assay (AID 1963587). Also: nearly all actives have a fitted effect of over 30% in size. The method in brief:
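Kinetic calcium-flux fluorescence (2 min, 1 sec intervals) after compound addition in agonist mode. HTR2A-CHO cells were cultured 18 h, then dye-loaded 1 h at 37 C.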

Assay [14] deals with Muscarinic acetylcholine receptor M1 (Homo sapiens) (UniProt P11229). The assay is described as follows: Cholinergic receptor muscarinic 1 (CHRM1) small molecule antagonists, cell-based qHTS assay (AID 1963588). Also: nearly all actives have a fitted effect of over 40% in size. The procedure, abridged: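 CHRM1-CHO calcium-flux assay, antagonist mode. Cells were seeded 18 h, dye-loaded 1 h at 37 C and given compound for 5 min at RT, then acetylcholine was added at 50nM. FDSS fluorescence was read 3 min; 15 concentrations, three runs.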
Muscarinic acetylcholine receptor M1 (Homo sapiens), sequence (P11229 whole entry, looked up): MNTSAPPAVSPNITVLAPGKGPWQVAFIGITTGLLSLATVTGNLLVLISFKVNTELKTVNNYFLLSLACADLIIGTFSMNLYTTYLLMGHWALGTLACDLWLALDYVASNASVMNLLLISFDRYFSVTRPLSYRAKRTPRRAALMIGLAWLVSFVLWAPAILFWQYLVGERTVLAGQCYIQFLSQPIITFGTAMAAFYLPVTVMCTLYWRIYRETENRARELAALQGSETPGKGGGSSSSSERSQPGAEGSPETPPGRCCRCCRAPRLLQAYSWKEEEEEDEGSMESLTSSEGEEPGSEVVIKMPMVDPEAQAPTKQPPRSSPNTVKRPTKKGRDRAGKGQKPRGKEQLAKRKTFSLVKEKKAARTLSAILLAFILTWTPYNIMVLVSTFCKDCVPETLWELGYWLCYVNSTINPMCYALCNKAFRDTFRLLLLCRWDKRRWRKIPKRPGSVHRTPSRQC

Assay [15] shares this target. The assay is described as follows: Cholinergic receptor muscarinic 1 (CHRM1) small molecule agonists, cell-based qHTS assay (AID 1963589). Also: nearly all actives have a fitted effect of over 35% in size. The procedure, abridged: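 CHO cells stably expressing human CHRM1 were loaded with calcium dye for 1 h at 37 C, then compound was added in agonist mode. Intracellular calcium fluorescence was followed kinetically at 1 s intervals. Fifteen concentrations were tested in three independent runs.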

A short description of assay [16]: cAMP Responsive Elements (CRE) small molecule agonists, cell-based qHTS assay (AID 1963590). The method in brief: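 CRE-bla HEK 293T cells, 2,000/well in DMEM with 10% dialyzed FBS and 25 mM HEPES, pre-incubated 18 h at 37 C, then exposed to compound 3 h at 37 C. Beta-lactamase reporter read with LiveBLAzer B/G FRET substrate after 2 h at room temperature.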
A short description of assay [17]: cAMP Responsive Elements (CRE) small molecule antagonists, cell-based qHTS assay (AID 1963591; active = well fitted inhibition curve with a large enough effect in the signal ratio in the repeat runs, not every such curve was filed as active; the % refers to the signal ratio). The procedure, abridged: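 CRE-bla HEK293T cells plated 18 h, then given compound plus NKH477 at 0.25 uM final for 3 h at 37C. Beta-lactamase reporter read with LiveBLAzer B/G FRET substrate after 2 h at room temperature.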
In assay [18] the target is Beta-2 adrenergic receptor (Homo sapiens) (UniProt P07550). In words: Adrenergic beta2 receptor (ADRB2) small molecule antagonists, cell-based qHTS assay (AID 1963592). Also: series mostly up to about 92 µM; nearly all actives have a fitted effect of over 50% in size. The procedure, abridged:
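Cells (CHO, stable ADRB2 overexpression) incubated 18-20hr at 37C; compounds added from DMSO; agonist mix (1nM isoproterenol, 100uM IBMX, 25uM Ro-20-1724) added; 0.5hr RT; d2-cAMP and anti-cAMP-cryptate added; 1hr RT; 665/615 nm read.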

For assay [19] the target is unchanged. The assay is described as follows: Adrenergic beta2 receptor (ADRB2) small molecule agonists, cell-based qHTS assay (AID 1963593).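 Also: CHO cells stably overexpressing human ADRB2.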 The method in brief:
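CHO cells stably over-expressing ADRB2 were plated overnight at 37C, then dosed with compounds plus a stimulation mix containing 100uM IBMX and 25uM Ro-20-1724 for 0.5hr at room temperature. cAMP was measured by HTRF competition, 1hr.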

The target in assay [20] is D(2) dopamine receptor (Homo sapiens) (UniProt P14416). The assay is described as follows: Dopamine D2 receptor (DRD2) small molecule agonists, cell-based qHTS assay (AID 1963594). Also: nearly all actives have a fitted effect of over 35% in size. The procedure, abridged:
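cAMP accumulation in DRD2-HEK293 cells measured by HTRF after 1 h detection; compounds added 10 min before NKH477 (200nM […]) forskolin-analogue stimulation, 30 min at room temperature, with Ro20-1724 present at 0.1 mM final.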

Gonadotropin-releasing hormone receptor (Homo sapiens), sequence (P30968 whole entry, looked up): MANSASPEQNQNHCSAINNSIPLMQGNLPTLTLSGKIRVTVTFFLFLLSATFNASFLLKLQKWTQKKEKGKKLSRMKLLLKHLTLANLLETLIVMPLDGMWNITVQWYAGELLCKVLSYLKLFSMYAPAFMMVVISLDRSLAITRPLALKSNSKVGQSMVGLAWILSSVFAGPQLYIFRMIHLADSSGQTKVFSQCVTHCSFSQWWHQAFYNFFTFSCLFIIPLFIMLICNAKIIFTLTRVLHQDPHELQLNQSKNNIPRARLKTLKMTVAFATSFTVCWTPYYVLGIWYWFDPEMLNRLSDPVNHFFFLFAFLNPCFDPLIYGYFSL
D(2) dopamine receptor (Homo sapiens), sequence (P14416 whole entry, looked up): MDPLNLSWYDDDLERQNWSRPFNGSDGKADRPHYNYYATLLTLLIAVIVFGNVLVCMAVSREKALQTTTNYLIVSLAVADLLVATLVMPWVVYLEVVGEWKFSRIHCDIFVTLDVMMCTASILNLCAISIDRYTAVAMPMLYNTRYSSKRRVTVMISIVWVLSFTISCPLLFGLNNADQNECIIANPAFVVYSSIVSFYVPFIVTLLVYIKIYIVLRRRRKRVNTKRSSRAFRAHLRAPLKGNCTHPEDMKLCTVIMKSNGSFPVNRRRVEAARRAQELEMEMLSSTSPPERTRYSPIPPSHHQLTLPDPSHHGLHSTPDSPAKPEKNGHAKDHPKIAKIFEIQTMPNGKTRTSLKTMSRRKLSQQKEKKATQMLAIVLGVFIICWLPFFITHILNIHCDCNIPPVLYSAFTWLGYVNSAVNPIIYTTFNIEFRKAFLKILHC
Beta-2 adrenergic receptor (Homo sapiens), sequence (P07550 whole entry, looked up): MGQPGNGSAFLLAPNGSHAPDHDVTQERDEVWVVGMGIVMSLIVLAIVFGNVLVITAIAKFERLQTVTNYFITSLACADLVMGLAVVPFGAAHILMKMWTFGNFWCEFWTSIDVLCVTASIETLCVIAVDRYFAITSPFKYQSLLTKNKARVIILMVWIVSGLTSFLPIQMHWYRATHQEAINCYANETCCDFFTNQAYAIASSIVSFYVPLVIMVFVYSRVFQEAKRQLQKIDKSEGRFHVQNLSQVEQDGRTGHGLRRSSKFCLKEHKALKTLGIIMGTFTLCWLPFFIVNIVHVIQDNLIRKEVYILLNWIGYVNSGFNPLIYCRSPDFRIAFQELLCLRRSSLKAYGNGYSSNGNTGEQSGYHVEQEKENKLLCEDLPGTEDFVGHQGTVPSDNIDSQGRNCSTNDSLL

For the compound `CC(=O)N[C@@H](Cc1ccc(O)cc1)C(=O)O`, the Potency entry in assay [1], in assay [2], in assay [3], in [4], in [5] and in [6] was “inactive” each time. Also, the Potency result in assay [7], in assay [8], in assay [9], in assay [10], in [11] and in assay [12] was “inactive” each time. Moreover, the Potency result in assay [13], in [14], in assay [15], in assay [16], in assay [17] and in assay [18] was “inactive” each time. In addition, the Potency entry in [19] and in [20] was “inactive” each time.

`Cc1cccc(C)c1NC(=O)CN1CCCCCC1`: the Potency result in assay [1], in assay [2], in assay [3], in [4], in [5] and in assay [6] was “inactive” each time. Moreover, the Potency entry in assay [7], in [8], in [9], in [10], in assay [11] and in assay [12] was “inactive” in each case. Further, the Potency result in assay [13], in assay [14], in assay [15], in assay [16], in [17] and in [18] was “inactive” throughout. The Potency entry in [19] and in assay [20] was “inactive” throughout.

As for `CCCCCCc1ccc(-c2ccc(C#N)cc2)cc1`, the Potency result in assay [1], in assay [3], in assay [4], in assay [5], in assay [6] and in assay [7] was “inactive” throughout. The Potency entry in assay [8], in assay [9], in assay [10], in assay [11], in [12] and in assay [13] was “inactive” throughout. The Potency entry in assay [14], in [15], in [16], in [17], in assay [18] and in assay [19] was “inactive” each time. Also, in assay [20], the Potency entry is “inactive”. Besides, the Potency in [2] was 13.4 µM (active).

As for `CC1=C(O)C(=O)OC1C` (stereo not given), the Potency entry in assay [1], in assay [2], in assay [3], in assay [4], in assay [5] and in assay [6] was “inactive” each time. Moreover, the Potency result in assay [7], in [8], in [9], in assay [10], in assay [11] and in assay [12] was “inactive” each time. Moreover, the Potency entry in assay [13], in assay [14], in [15], in assay [16], in assay [17] and in [18] was “inactive” throughout. Besides, the Potency result in [19] and in [20] was “inactive” each time.

For the compound `O=Cc1ccc(Cl)c(Cl)c1`, the Potency entry in assay [1], in assay [2], in [3], in [4], in assay [5] and in assay [6] was “inactive” throughout. Besides, the Potency entry in [7], in assay [8], in [9], in [10], in [11] and in assay [12] was “inactive” in each case. Also, the Potency entry in assay [13], in [14], in [15], in [16], in assay [17] and in assay [18] was “inactive” each time. Also, the Potency entry in [19] and in assay [20] was “inactive” in each case.

Turning to `COc1cc(C(=O)N2CCCCCCC2)cc(OC)c1OC`, the Potency result in assay [1], in assay [2], in assay [3], in assay [4], in assay [5] and in assay [6] was “inactive” in each case. In addition, the Potency result in [7], in [8], in [9], in assay [10], in assay [11] and in assay [12] was “inactive” throughout. Further, the Potency entry in assay [13], in assay [14], in assay [15], in [16], in [17] and in assay [18] was “inactive” throughout. For the same compound, the Potency entry in [19] and in [20] was “inactive” in each case.

For `COC(=O)/C=C(/C)N`, the Potency entry in assay [1], in assay [2], in [3], in assay [4], in assay [5] and in assay [6] was “inactive” each time. Moreover, the Potency entry in assay [7], in assay [8], in assay [9], in assay [10], in assay [11] and in [12] was “inactive” throughout. For the same compound, the Potency entry in assay [13], in [14], in assay [15], in assay [16], in [17] and in assay [18] was “inactive” in each case. Further, the Potency entry in [19] and in assay [20] was “inactive” each time.
